Compounds with a hit are over-represented: about 2.3% of the library has one in this group of screens.
PME-1 inh – blocks human protein phosphatase methylesterase 1; AID 2130; inhibition, % at 5.9 µM; hit rate 0.53% among 320,000; recombinant PME-1, FP-Rh probe fluorescence polarization; Q9Y570;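 active means inhibition above the campaign mean of all compounds plus 3 SD, cut at about 26% in these data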;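 further: competitive labeling of PME-1 active site by serine hydrolase directed probe; 0% = PME-1 with DMSO and 100% = wells lacking PME-1 enzyme; inhibitors block probe labeling so polarization falls and inhibition rises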
Target sequence (Q9Y570 whole entry, looked up): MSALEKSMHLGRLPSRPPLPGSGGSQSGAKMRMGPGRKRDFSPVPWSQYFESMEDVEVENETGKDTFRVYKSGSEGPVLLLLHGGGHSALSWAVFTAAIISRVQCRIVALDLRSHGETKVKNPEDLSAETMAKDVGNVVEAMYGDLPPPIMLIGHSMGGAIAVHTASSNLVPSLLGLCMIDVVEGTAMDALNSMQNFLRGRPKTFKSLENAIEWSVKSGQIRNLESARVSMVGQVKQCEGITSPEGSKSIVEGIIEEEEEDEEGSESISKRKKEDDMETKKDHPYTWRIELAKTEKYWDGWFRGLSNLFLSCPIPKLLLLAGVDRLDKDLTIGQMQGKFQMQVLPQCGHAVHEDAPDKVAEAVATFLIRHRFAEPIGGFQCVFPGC
Fam108B inh – blocks mouse Fam108B hydrolase in RBBP9 counter-screen; AID 1947; inhibition, % at 9.51 µM; recombinant Fam108B, FP-Rh probe fluorescence polarization; hit rate 0.33% among 300,000;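 active means inhibition above the screen mean inhibition plus 3 SD, computed separately per campaign, cut at about 18% in these data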;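 further: inhibitors lower polarization as less probe binds the enzyme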
GSTO1 inh – counter-screen for RBBP9 inhibitors: inhibitors of human GSTO1 | inhibition, % at 5.96 µM | recombinant GSTO1, activity-based probe fluorescence polarization | P78417 | hit rate 1.1% among 300,000;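 active means inhibition above the campaign mean inhibition plus 3 SD, cut at about 35% in these data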;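 further: 0% = GSTO1-1 with DMSO and 100% = wells lacking GSTO1-1 enzyme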
PAD4 inh – inhibitors of human PAD4 | inhibition, % at 6.36 µM | AID 485272 | hit rate 0.41% among 330,000 | recombinant PAD4, RCA probe fluorescence polarization;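 active means percent inhibition above a cutoff equal to the mean of all tested compounds plus 3 SD, cut at about 15% in these data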;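 further: 0% = PAD4 with RCA probe and DMSO and 100% = probe without PAD4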
pPAFAH inh – inhibitors of human plasma PAF acetylhydrolase (pPAFAH). Q13093. recombinant pPAFAH, FP-rhodamine probe fluorescence polarization. inhibition, % at 3.39 µM. hit rate 1.5% among 330,000. AID 463082;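 active means inhibition above the mean inhibition across the screen plus 3 SD, cut at about 25% in these data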;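 further: inhibitors block binding of the rhodamine activity-based probe so polarization drops; 0% = enzyme with DMSO and 100% = wells lacking pPAFAH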
Active calls of the source: *.

CCOC(=O)c1c(NC(=O)CSc2nnc(C)c(=O)[nH]2)sc2c1CCCC2 was read as PME-1 inh -3, Fam108B inh -1, GSTO1 inh -26, PAD4 inh 0 and pPAFAH inh 27*.
Screening Cc1ccc(NS(=O)(=O)c2ccc(C(=O)N3CCC3)cc2)cc1 returned PME-1 inh 9, Fam108B inh 2, GSTO1 inh 16, PAD4 inh 3 and pPAFAH inh 28*.
`Oc1nc(Nc2ccccc2)sc1/C=C1\C=Nc2ccccc21` gave PME-1 inh 44*, Fam108B inh 14, GSTO1 inh -71, PAD4 inh 0 and pPAFAH inh 16.
`C=CCc1cccc(/C=N/NC(=O)CNc2cccc3ccccc23)c1O` gave PME-1 inh 39*, Fam108B inh 17, GSTO1 inh -2, PAD4 inh 4 and pPAFAH inh 16.
`COc1cc(OC)cc(C(=O)NC2CC(C)(C)NC(C)(C)C2)c1` gave PME-1 inh 0, Fam108B inh -3, GSTO1 inh 1, PAD4 inh -3 and pPAFAH inh -3.
Screening CCN(c1ccccc1)S(=O)(=O)c1ccc(N)c(OC)c1 returned PME-1 inh -1, Fam108B inh -3, GSTO1 inh -2, PAD4 inh -5 and pPAFAH inh 2.
Screening NS(=O)(=O)c1ccc2c(c1)C1C=CCC1C(C1CC=CCC1)N2 (centres undefined) returned PME-1 inh 18, Fam108B inh 15, GSTO1 inh 37*, PAD4 inh -7 and pPAFAH inh 28*.
For Cc1ccc(/C=C/C(=O)c2cc(Br)ccc2OC(=O)c2ccco2)cc1 the results were PME-1 inh -18, Fam108B inh -10, GSTO1 inh -2, PAD4 inh 3 and pPAFAH inh -3.
For O=C(Nc1ccc(Cl)cc1)NC1CCCCNC1=O (centres undefined) the results were PME-1 inh 4, Fam108B inh 2, GSTO1 inh 4, PAD4 inh -1 and pPAFAH inh 5.
Screening COC(=O)c1[nH]c2ccccc2c1NC(=O)CN1CCN(C(=O)c2ccco2)CC1 returned PME-1 inh 1, Fam108B inh -5, GSTO1 inh 36*, PAD4 inh -4 and pPAFAH inh 3.
COCCN(C(=O)COC(=O)CCc1c[nH]c2ccccc12)c1c(N)n(Cc2ccccc2)c(=O)[nH]c1=O was read as PME-1 inh 2, Fam108B inh 2, GSTO1 inh -3, PAD4 inh -4 and pPAFAH inh -3.
Cc1cc(C(=O)O)ccc1-c1ccc(/C=C2\NC(=O)N(Cc3ccccc3Cl)C2=O)o1 was read as PME-1 inh -4, Fam108B inh 3, GSTO1 inh -2, PAD4 inh -6 and pPAFAH inh 5.
Cc1ccccc1C(=O)NNC(=O)CSc1nc(-c2ccccc2)cc(=O)[nH]1 was read as PME-1 inh 4, Fam108B inh 3, GSTO1 inh 5, PAD4 inh -7 and pPAFAH inh 1.
For COc1ccc(CCNCC(O)COc2ccc(OC)cc2C(C)(C)C)cc1 (centres undefined) the results were PME-1 inh -4, Fam108B inh -3, GSTO1 inh 6, PAD4 inh -8 and pPAFAH inh -7.
N#CC1=C(SCc2ccccc2)NC(=O)CC1c1ccc(O)cc1 (centres undefined) was read as PME-1 inh -7, Fam108B inh 0, GSTO1 inh 3, PAD4 inh 4 and pPAFAH inh 26*.
For COC(=O)CCC(=O)OC1(C)C(=O)C2=CN(Cc3ccco3)C(c3ccc(OC)cc3)=CC2=C(Br)C1=O (centres undefined) the results were PME-1 inh 0, Fam108B inh 6, GSTO1 inh 6, PAD4 inh -18 and pPAFAH inh 25*.
Screening CCCn1nc(NS(=O)(=O)c2cccc3nonc23)c2cc3cccc(C)c3nc21 returned PME-1 inh 15, Fam108B inh 2, GSTO1 inh 3, PAD4 inh -4 and pPAFAH inh 29*.
For CC(=O)Oc1ccc2oc(/C=C/N(C)C)c([N+](=O)[O-])c2c1 the results were PME-1 inh -4, Fam108B inh -1, GSTO1 inh -2, PAD4 inh -5 and pPAFAH inh 7.
Screening O=C(Nc1ccnn1C1CCN(C(=O)c2cccc(Cl)c2)CC1)C1CCOC1 (centres undefined) returned PME-1 inh 2, Fam108B inh 1, GSTO1 inh -2, PAD4 inh 3 and pPAFAH inh 2.
For CN(C)c1ccc(N=Nc2ccc(S(=O)(=O)O)cc2)c2ccccc12 the results were PME-1 inh 11, Fam108B inh 8, GSTO1 inh 37*, PAD4 inh -12 and pPAFAH inh 30*.
`Cc1ccc(S(=O)(=O)N(Cc2ccccc2)c2ccccc2C(=O)N2CCCCC2)cc1` gave PME-1 inh 6, Fam108B inh 0, GSTO1 inh 4, PAD4 inh -6 and pPAFAH inh -1.
`O=C(/C=C(\O)c1ccc(Cl)cc1)C(=O)NNC(=O)C(O)(c1ccccc1)c1ccccc1` gave PME-1 inh -6, Fam108B inh -3, GSTO1 inh 6, PAD4 inh -11 and pPAFAH inh 27*.
O=C(CNc1cccc2ccccc12)N/N=C/C(Br)=C/c1ccccc1 was read as PME-1 inh 27*, Fam108B inh 8, GSTO1 inh 15, PAD4 inh 2 and pPAFAH inh 6.
`CC1=C(C(=O)OCc2ccccc2)C(c2ccccc2)NC(=O)N1CCCCCC(=O)O` (centres undefined) gave PME-1 inh 5, Fam108B inh -2, GSTO1 inh 2, PAD4 inh -9 and pPAFAH inh 10.
For O=C(CNc1ccc2c(c1)OCO2)N/N=C\c1cn(Cc2ccccc2)c2ccccc12 the results were PME-1 inh 17, Fam108B inh 7, GSTO1 inh 2, PAD4 inh 1 and pPAFAH inh 30*.
`Cc1ccc(/C=C2/C(=N)N3N=C(CC(=O)N4CCCC4)SC3=NC2=O)cc1` gave PME-1 inh -7, Fam108B inh 6, GSTO1 inh 1, PAD4 inh 1 and pPAFAH inh 25*.
COc1ccc(CNC(=O)c2ccccc2SCC(=O)N2CCCC2)cc1OC was read as PME-1 inh -1, Fam108B inh -1, GSTO1 inh -2, PAD4 inh -2 and pPAFAH inh 7.
Screening CN(C)c1ccc(C(=O)Nc2nnc(-c3ccc(Cl)cc3)o2)cc1 returned PME-1 inh 5, Fam108B inh -1, GSTO1 inh 36*, PAD4 inh 6 and pPAFAH inh 17.
CCOc1cc(Br)ccc1S(=O)(=O)N1CCC(C(N)=O)CC1 was read as PME-1 inh -4, Fam108B inh -4, GSTO1 inh 6, PAD4 inh 4 and pPAFAH inh -3.
COc1cc(C(=O)OCc2ccccc2C#N)ccc1OCC(=O)N1CCOCC1 was read as PME-1 inh 1, PAD4 inh -4 and pPAFAH inh 3.
`O=C(c1ccc(Cl)nc1)N1CCN(S(=O)(=O)c2ccc(Cl)cc2)CC1` gave PME-1 inh 9, Fam108B inh 4, GSTO1 inh 1, PAD4 inh 4 and pPAFAH inh -3.

Bioassay records as filed in PubChem BioAssay.
